This is a sample that favours compounds with a hit; in the whole collection about 14% have one here.
HADH2 inh: qHTS Assay for Inhibitors of HADH2 (Hydroxyacyl-Coenzyme A Dehydrogenase, Type II) | 3-hydroxyacyl-CoA dehydrogenase type-2 (Homo sapiens), Q99714 | recombinant HADH2, NADH fluorescence, beta-hydroxybutyryl-CoA | Potency, µM (series often up to 57.1 µM), inactives show at the top dose activity change, negative = inhibition, actives largely listed as inhibitors | 73,000 tested, 3.4% active; also: potency is read from the fitted curve at half-maximal effect; % is scaled to controls: 0 for no effect and ±100 for the full control effect; nearly all actives have a fitted effect of over 60% in size
Target sequence (Q99714 whole entry, looked up, one chain of several): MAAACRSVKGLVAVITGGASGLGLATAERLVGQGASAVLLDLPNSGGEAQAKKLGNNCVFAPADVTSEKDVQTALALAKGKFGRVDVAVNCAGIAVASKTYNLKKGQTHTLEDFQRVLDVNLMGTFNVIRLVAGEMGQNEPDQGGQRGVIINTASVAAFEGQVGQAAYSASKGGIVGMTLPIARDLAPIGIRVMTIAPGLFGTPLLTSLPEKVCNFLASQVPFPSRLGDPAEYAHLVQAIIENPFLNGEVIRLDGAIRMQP
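20 nM HADH2 + cpd, 15 min RT; add 1 mM NAD+/90 uM beta-hydroxybutyryl-CoA; kinetic fluorescence 360/450 nm, 4 min. Tris-HCl pH 9.0, 0.01% Tween-20.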
4-MU autofl: qHTS Assay for Spectroscopic Profiling in 4-MU Spectral Region; compound autofluorescence, 340/450 nm, 4-MU equivalents; stronger effect = higher value; AID 589, 2007; 59,000 tested, 11% active; max dye-equivalent concentration, M; in the data active = max dye-equivalent concentration above about 10 nM; inconclusive = mostly about 1.1 nM to 9.6 nM
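Compounds in 100 mM Tris, pH 8.0, sat 15 min at room temperature before fluorescence was read at 340 nm excitation/450 nm emission; a per-plate six-point 4-MU standard curve converted signals to dye-equivalent concentration at each compound concentration.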
A350 fluor: qHTS Assay for Spectroscopic Profiling in A350 Spectral Region | Compound autofluorescence, 340/450 nm, Alexa 350 dye-equivalents; stronger effect = higher value | max dye-equivalent concentration, M | 59,000 tested, 11% active; in the data active = max dye-equivalent concentration above about 10 nM; inconclusive = mostly about 1.1 nM to 9.6 nM
HSD17B inhib: qHTS Assay for Inhibitors of HSD17B4, hydroxysteroid (17-beta) dehydrogenase 4. 3-hydroxyacyl-CoA dehydrogenase type-2 (Homo sapiens), Q99714. recombinant HSD17B10, NADH fluorescence kinetic. Potency, µM (doses to about 57.1 µM), without a hit: top-dose activity change, negative = inhibition, hits mostly inhibitors. 75,000 tested, 7.6% active;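 also: the protocol describes HADH2 (HSD17B10) and not the HSD17B4 of the title; potency is read from the fitted curve at half-maximal effect; % is scaled to controls: 0 for no effect and ±100 for the full control effect; nearly all actives have a fitted effect of over 70% in size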
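Enzyme plus compound, 15 min room temperature; substrate mix added (NAD+ 1 mM, beta-hydroxybutyryl-CoA 90 uM final); plates read kinetically for NADH fluorescence. HADH2 was His-tagged, E. coli-derived, 20 nM.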
CRE-bla Fsk: Cell signaling CRE-BLA (Fsk stim); CHO CRE-bla reporter (cAMP response element driving beta-lactamase), forskolin EC10, beta-lactamase ratio; 71,000 tested, 2.5% active; Potency, µM (highest dose often 38.2 µM), for inactives: top-dose activity change, negative = inhibition, hits mostly activators; active = well fitted activation curve with a large enough effect in the signal ratio, with a control signal flat, not every such curve was filed as active; inconclusive = small, poorly fitted or top-dose-only effect, or effect the other way, or a change in a side signal; the % refers to the signal ratio; also: potency is read from the fitted curve at half-maximal effect; % of control where 0% means no effect
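Reporter-gene assay: CHO cells with beta-lactamase behind cAMP responsive elements, co-treated with compound and EC10 NKH 477 for 3 hours at 37 degrees Celsius. Activity came from the 460/530 nm CCF4 emission ratio.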
AID923: qHTS Assay for Allosteric/Competitive Inhibitors of Caspase-1: Spectroscopic Profiling in AFC Spectral Region. compound fluorescence, AFC spectral region (405/520 nm). Potency, µM (highest dose often 57.5 µM), for the others: top-dose fluorescence increase, usual class: activators. 75,000 tested, 1.1% active; also: potency is read from the fitted curve at half-maximal effect; 0% is about no effect
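Baseline compound fluorescence (AFC region, 405 nm ex/520 nm em) taken from the intercept of kinetic reads with 50 nM caspase-1 and 5 uM Ac-WEHD-AFC; normalized to an on-plate AFC standard curve; compounds titrated up to 57 uM.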
CHO tox 24h: Cell Viability - CRE-beta lactamase CHO cell - 24 hr assay | CRE-bla CHO viability, ATP luminescence, 24 h | shares compounds with CRE-bla Fsk | 120 tested, under 10 active | AID 905, 2007 | activity, negative = viability loss, % at 46.1 µM
CHO via 40h: Cell Viability - CRE-beta lactamase CHO cell - 40 hr assay. CRE-bla CHO viability, ATP luminescence, 40 h. shares compounds with CRE-bla Fsk. Potency, µM, inactives show max response, actives largely listed as inhibitors. 120 tested, under 10 active
CRE-luc potent: Confirmation Concentration-Response Assay for Cell signaling CRE-BLA (Fsk stim) - HEK293 CREB Luciferase | shares compounds with CRE-bla Fsk | HEK293 CRE-luc2P, NKH477 EC10 potentiation, luminescence, 4 h | Potency, µM (top dose mostly 38.3 µM), for the others: at the highest dose activity, positive = activation, usual class: activators | 120 tested, 80% active
Numbers without * were called inactive; i = inactive; u = inconclusive; x = not tested or not shown; ! = a repeat was not active; [ ] = another dose, or the depositor's remark. Unless noted, calls follow the shape of the dose curve; as a rule, active = well fitted curve in the direction sought with a large enough effect; inconclusive = small, poorly fitted or top-dose-only effect, or another doubt; inactive = no such curve, though single readings can be large; an effect the other way counts as inactive or inconclusive.

SMILES	HADH2 inh	4-MU autofl	A350 fluor	HSD17B inhib	CRE-bla Fsk	AID923	CHO tox 24h	CHO via 40h	CRE-luc potent
C=CC1=C(C(=O)O)N2C(=O)C(NC(=O)/C(=N\O)c3csc(N)n3)C2SC1 (stereo not given)	x	x	x	-9.4%	x	-1.2%	x	x	x
CCOC(=O)c1ccccc1NC(=O)c1cc(S(=O)(=O)N2CCOCC2)ccc1F	15.1%	i	i	u	10µM*	2.7%	-15.7	-15.4%	12.6µM*
CCN(CC)c1nc2ccccc2n2cnnc12	10.0%	i	i	-8.1%	12.6µM*	-0.4%	-10.8	u	12.6µM*
Cc1nc2ccccc2nc1-c1ccc(N=[N+]([O-])c2ccc(-c3nc4ccccc4nc3C)cc2)cc1	6.3%[11.4 µM]	i	i	5.6%[11.4 µM]	-4.7%[7.6 µM]	0.7%[11.5 µM]	x	x	x
Cc1ccc(C)c(N2CCN(S(=O)(=O)c3ccc4c(c3)OCCO4)CC2)c1	9.1%	i	i	5.3%	5.6%	0.8%	3.3	-16.8%	12.6µM*
CO/N=C1/c2cc(OC)ccc2O[C@@H](c2cccc(OC)c2)[C@H]1O	9.7%[11.4 µM]	x	x	-1.8%[11.4 µM]	x	-0.9%[11.5 µM]	x	x	x
CCOc1cc(C2c3c(oc4cc(C)c(Cl)cc4c3=O)C(=O)N2Cc2ccco2)ccc1O (stereo not given)	u	1.04e-07M*	9.01e-08M*	u	12.6µM*	0.7%	-20.9	-24.6%	0.794µM*
COc1ccc([C@@H]2CNC(=O)C2)cc1OC1CCCC1	6.9%	i	i	-5.9%	0.01µM*!	-1.1%	-6.1	-11.7%	0.0282µM*
COC(=O)C/C=C\[C@@H](C)[C@@H](/C=N\OC[C@@H](O)[C@H]1O[C@H]2OC(C)(C)O[C@H]2[C@@H]1O)OC	-0.6%[11.4 µM]	x	x	3.8%[11.4 µM]	x	-1.8%[11.5 µM]	x	x	x
COCc1cc(=O)[nH]c(Nc2nc(C)c3ccc(C)cc3n2)n1	-2.5%	i	i	11.2%	8.0%	0.5%	-6.2	-25.9%	u
O=C(Nc1ccc2c(c1)OCO2)c1cncc(Br)c1	x	i	i	x	x	x	x	x	x
Cc1ccc(-n2ncc3c(=O)[nH]c(SCC(=O)N4CCOCC4)nc32)cc1	8.6%	i	i	0.9%	18.7%	2.0%	4.3	1.6%	u
CO[C@@H]1/C=C\CC(=O)N[C@@H](C)C(=O)OC[C@@H](OC)[C@H](C)CCCC(=O)OC[C@H]1C	-3.0%[11.4 µM]	x	x	0.2%[11.4 µM]	x	-5.8%[11.5 µM]	x	x	x
COc1ccccc1NS(=O)(=O)c1ccccc1C#N	-9.7%	u	u	4.6%	-0.6%	0.4%	x	x	x
Cc1nn(-c2ccccc2)c2sc(C(=O)N3CCCCC3)cc12	-15.7%	i	i	-2.5%	3.16µM*	-0.5%	-18.2	u	10µM*
Cc1cc(C)n(-c2nc(Nc3ccccc3)nc(-n3nc(C)cc3C)n2)n1	14.2%	i	i	-4.1%	12.0%	1.9%	-1.8	-7.4%	u
CCCN(CCC)c1nc2ccccc2n2c(C)nnc12	-3.0%	i	i	-8.1%	0.1%	-1.1%	-9.6	-21.1%	10µM*
COc1ncc2nc(-c3ccc(Cl)cc3)c(=O)n(CCC#N)c2n1	5.6%	u	u	3.5%	-0.4%	3.5%	x	x	x
COc1ncc2ncc(=O)n(C3CC3)c2n1	-18.6%	i	i	u	-1.8%	5.4%	x	x	x
O=C(CN1CCN(Cc2ccccc2)CC1)N1CCCc2c1c(=O)oc1ccc(O)cc21	-8.8%	i	i	-3.5%	-13.1%	0.4%	x	x	x
COc1cc(-c2nc(S(=O)(=O)c3ccc(Cl)cc3)c(N3CCOCC3)o2)cc(OC)c1OC	-22.0%	i	i	u	u	-3.4%	x	x	x
Cc1ccc2c(C)nc(Nc3nc(CSc4nnnn4-c4ccccc4)cc(=O)[nH]3)nc2c1	3.9%	i	i	11.3%	u	-0.9%	-13.5	-29.2%	3.16µM*
CC1CCc2c(sc3nc(C4CC4)nc(SCC(=O)NCc4ccco4)c23)C1 (stereo not given)	9.0%	i	i	11.0%	-0.7%	3.7%	3.1	-2.4%	7.7%
Cc1cc(Nc2ccc3ccccc3c2)n2ncnc2n1	x	i	u	x	x	x	-17.4	-25.6%	-24.4%
Nc1cc(S(N)(=O)=O)ccc1SSc1ccc(S(N)(=O)=O)cc1N	u	i	i	u	23.7%[7.6 µM]	-1.6%[11.5 µM]	x	x	x
SMILES	HADH2 inh	4-MU autofl	A350 fluor	HSD17B inhib	CRE-bla Fsk	AID923	CHO tox 24h	CHO via 40h	CRE-luc potent
C=C(C)C(=O)OCC(C)O (stereo not given)	9.5%	x	x	12.5%	-0.1%	2.9%	x	x	x
O=c1[nH]c(SCc2ccccc2Cl)nc2c1cnn2-c1ccccc1	16.4%	x	x	37.2%	0.794µM*	1.3%	-18.5	-20.9%	6.31µM*
COc1ncc2nc(-c3cn(C)c4ccccc34)c(=O)n(CCc3ccccc3)c2n1	8.6%	i	i	19.7%	u	u	x	x	x
CN(C)c1nc(N)nc(CSc2n[nH]c(-c3ccccc3)n2)n1	-8.4%	i	i	-2.2%	1.58µM*	-2.3%	-5.7	-28.2%	12.6µM*
Cc1cc(C)nc(N2CCN(c3nc(C)nc4c3oc3ccccc34)CC2)n1	u	i	i	12.2%	0.1%	-0.2%	4.5	-5.2%	3.16µM*
CCOC(=O)N1CCN(C(=O)c2ccc3c(=O)n(Cc4ccccc4)c(=S)[nH]c3c2)CC1	-0.4%	i	i	-4.6%	u	-0.5%	x	x	x
C=C/C(=C\C)C[C@@H](CC(=O)N[C@@H](CCC(=O)O)CC(=O)O)NC(=O)[C@@H]1CNCC[C@H]1NC(=O)C[C@@H](NC(=O)C[C@H](Cc1ccccc1)NC(=O)[C@@H]1CCCC[C@H]1N)C(C)C	-9.0%	x	x	x	-13.6%	x	x	x	x
CC[C@]12CCCN3CCc4c(n(c5ccccc45)C(=O)C1)[C@H]32	x	x	x	-7.7%	x	-2.2%	x	x	x
O=C(c1cc(S(=O)(=O)N2CCOCC2)ccc1F)N1CCCc2ccccc21	3.4%	i	i	8.6%	-8.0%	-3.0%	1.6	-1.9%	18.0%
O=C(Nc1ccc(-c2cn3ccsc3n2)cc1)c1ccc(F)c(S(=O)(=O)N2CCOCC2)c1	90.3%	u	u	34.7%	1.58µM*	0.4%	u	-22.4%	2.82µM*
CC1(C)Cc2c(sc3nc(SCC#N)n(C4CCCCC4)c(=O)c23)CO1	x	i	i	x	x	x	-10.9	-19.5%	0.631µM*
CC(=O)OCC1OC(C#Cc2ccc(Cl)cc2)C=CC1OC(C)=O (stereo not given)	2.0%[11.4 µM]	x	x	1.9%[11.4 µM]	x	2.6%[11.5 µM]	x	x	x
CC1(C)CC(=O)C2=C(C1)N(c1ccc(F)cc1)C(=O)CC2c1cccnc1 (stereo not given)	-1.2%	x	x	4.3%	-4.8%	-1.3%	x	x	x
